IL1B secr inh = blocks inflammasome-driven IL-1 beta release; THP-1 LPS/ATP IL-1B secretion, AlphaLISA, 16 h; hits give low values; activity change, % at 57.5 µM; hit rate 4.7% among 360,000; AID 743279; in the data active means activity change below about -50%; inconclusive means mostly about -30% to -49%
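THP-1 cells pretreated 1 hr with compounds (up to 57.5 uM final), then stimulated with LPS (250 ng/mL final) plus ATP (1.25 mM final); secreted IL-1B measured by AlphaLISA after 16 hr, decreased signal indicating inhibition.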
TDP1 cell noCPT = qHTS for Inhibitors of human tyrosyl-DNA phosphodiesterase 1 (TDP1): qHTS in cells in absence of CPT; DT40 Tdp1-/- hTDP1 cells, no CPT, ATP luminescence, 48 h; Potency, µM (titrated, usually from 46.2 µM), actives largely listed as inhibitors; hit rate 15% among 420,000; AID 686978, 2013; further: nearly all actives have a fitted effect of over 55% in size
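DT40 Tdp1-/-;hTDP1 cells, no CPT (DMSO vehicle only), 400 cells/well; compounds pin-transferred; ≥48 hr, 37 °C; CellTiter-Glo 30 min RT dark, luminescence read.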
TDP1 cell CPT = DT40-hTDP1 cell growth loss with CPT. chicken DT40 Tdp1-/-;hTDP1 cells + 20 nM CPT, ATP luminescence, 48 h. Potency, µM (series often up to 46.2 µM), usual class: inhibitors. hit rate 12% among 420,000. AID 686979; further: nearly all actives have a fitted effect of over 55% in size
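Chicken DT40 Tdp1-/- cells stably complemented with human TDP1 were seeded at 400 cells/well in medium containing 20 nM camptothecin, exposed to pin-transferred compounds, and grown at 37 °C for at least 48 hr. Viability was read as ATP luminescence.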
VP16 counter = inhibits Gal4-VP16 luciferase reporter, ROR gamma counter-screen; AID 2546; Drosophila S2 Gal4-VP16 UAS-luciferase, luminescence, 20 h; Potency, µM (series often up to 53.6 µM), most hits filed as inhibitors; hit rate 3.5% among 310,000;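 further: Gal4-VP16 expression switched on by copper sulfate through the metallothionein promoter; nearly all actives have a fitted effect of over 50% in size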
ELG1 repair inh = blocks ELG1-dependent DNA repair in HEK293T cells. HEK293T ELG1-luciferase reporter, luminescence, 16 h; DNA damage induced by 5-fluorouridine. Potency, µM (highest dose often 46.1 µM), usual class: inhibitors. hit rate 2.3% among 330,000. AID 504467; further: nearly all actives have a fitted effect of over 55% in size
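Overnight (16 hr) co-exposure of 2,000 cells/well to 5-fluorouridine and compound at 37 °C preceded detection. Luciferase was quantified via ONE-Glo luminescence; loss of signal denotes inhibition.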
RORg inh = blocks mouse ROR gamma transcriptional activity. P51450. Drosophila S2 Gal4-RORgamma UAS-luciferase reporter, 20 h. Potency, µM (doses to about 53.6 µM), hits mostly inhibitors. hit rate 5.4% among 310,000; further: nearly all actives have a fitted effect of over 60% in size
Target sequence (P51450 whole entry, looked up, the tested form may be a part): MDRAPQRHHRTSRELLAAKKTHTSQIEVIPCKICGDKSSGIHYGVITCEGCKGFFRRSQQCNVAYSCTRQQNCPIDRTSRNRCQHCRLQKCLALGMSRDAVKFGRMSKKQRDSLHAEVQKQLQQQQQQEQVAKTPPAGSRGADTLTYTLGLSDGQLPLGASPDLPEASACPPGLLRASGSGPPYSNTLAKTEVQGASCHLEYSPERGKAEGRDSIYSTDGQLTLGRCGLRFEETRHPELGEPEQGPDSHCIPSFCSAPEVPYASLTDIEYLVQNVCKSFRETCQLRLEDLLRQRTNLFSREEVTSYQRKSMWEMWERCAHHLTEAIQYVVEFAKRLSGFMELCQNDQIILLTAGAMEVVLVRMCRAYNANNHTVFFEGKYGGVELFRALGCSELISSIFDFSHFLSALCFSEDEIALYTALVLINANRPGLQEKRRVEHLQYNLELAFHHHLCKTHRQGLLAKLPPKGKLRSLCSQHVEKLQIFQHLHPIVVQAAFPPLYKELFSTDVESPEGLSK
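ROR gamma transcriptional activity was tracked as Gal4-UAS luciferase output in stably transfected Drosophila Schneider cells, with compound added 1 hr before 700 uM copper sulfate induction and a 20 hr ambient-temperature incubation.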
Each line names hits and unclear results; the compound was inactive in the other large screens. Only some compounds are listed: those with a hit (about 21% of all), similar ones and a draw of the others. Unless noted, the call rests on the fitted dose curve; in most records, active means well fitted curve in the direction sought with a large enough effect; inconclusive means small, poorly fitted or top-dose-only effect, or another doubt; inactive means no such curve, though single readings can be large; an effect the other way counts as inactive or inconclusive.

COC(=O)COc1ccc(/C=N/NC(=O)c2ccc(N(Cc3ccccc3)S(C)(=O)=O)cc2)cc1	IL1B secr inh -95, VP16 counter inconclusive, RORg inh inconclusive
O=C(NC1CCCCC1)N1CCN(c2nc(-c3ccccc3)cs2)CC1	IL1B secr inh -64, TDP1 cell noCPT 26µM, TDP1 cell CPT inconclusive, VP16 counter inconclusive, RORg inh 11µM
COc1ccc(-n2cc(CNCCCn3ccnc3)c(-c3ccccc3Cl)n2)cc1	TDP1 cell noCPT inconclusive, TDP1 cell CPT inconclusive, ELG1 repair inh inconclusive
CN(C)C(=O)N1CCN(c2nc(-c3ccccc3)cs2)CC1	TDP1 cell noCPT inconclusive, TDP1 cell CPT inconclusive, ELG1 repair inh inconclusive
CCN(CC(=O)Nc1ccccc1C(F)(F)F)C(=O)CN1C(=O)NC(C)(c2ccc3ccccc3c2)C1=O (stereo unspecified)	TDP1 cell CPT inconclusive (no result: VP16 counter, ELG1 repair inh, RORg inh)
COC(=O)C(Cc1ccccc1)NC(=O)CCNC(=O)c1ccco1 (stereo unspecified)	none
Cc1ccc(C)n1-c1cccc(S(=O)(=O)N2CCOCC2)c1	IL1B secr inh inconclusive, TDP1 cell noCPT inconclusive, ELG1 repair inh inconclusive
COc1cccc(N2CC(NC(=O)c3ccc(S(=O)(=O)N4CCCC4)cc3)CC2=O)c1 (stereo unspecified)	none (no result: IL1B secr inh, VP16 counter, ELG1 repair inh, RORg inh)
CCCCNCC1C(Oc2ccc(Cl)cc2)C(=O)N1c1ccccc1C (stereo unspecified)	IL1B secr inh -195.5, TDP1 cell noCPT 14.6µM, TDP1 cell CPT inconclusive, ELG1 repair inh inconclusive
CCCOc1ccc(CCc2n[nH]c(=S)n2-c2ccccc2)cc1	TDP1 cell noCPT 16.4µM, TDP1 cell CPT inconclusive, RORg inh 2.82µM
Cc1cccc(N2CCN(C(=O)c3cccc(-n4c(C)nc5cccnc54)c3)CC2C)c1 (stereo unspecified)	TDP1 cell noCPT 6.5µM, TDP1 cell CPT 8.2µM (no result: IL1B secr inh, VP16 counter, ELG1 repair inh, RORg inh)
N#Cc1cccc(-c2csc(C(O)c3ccc(F)cc3)n2)c1 (stereo unspecified)	TDP1 cell noCPT inconclusive (no result: VP16 counter, ELG1 repair inh, RORg inh)
Cc1cccc(OCCSc2nc(N)cc(N)n2)c1	TDP1 cell noCPT 21µM, TDP1 cell CPT inconclusive, ELG1 repair inh inconclusive, RORg inh inconclusive
COc1ccc(C(=O)C2CCCN(C(=O)c3cccc(N4CCCC4=O)c3)C2)cc1OC (stereo unspecified)	none
CCC(C(=O)N1CCN(c2cc(Cl)ccc2C)CC1)n1nc(C)n2c(cc3occc32)c1=O (stereo unspecified)	TDP1 cell noCPT 14.6µM, TDP1 cell CPT inconclusive (no result: IL1B secr inh, VP16 counter, ELG1 repair inh, RORg inh)
COC(=O)CCN(C1CCCCC1)S(=O)(=O)c1ccc(S(=O)(=O)N2CCCCC2)cc1	TDP1 cell noCPT 13µM, TDP1 cell CPT 29µM
C[C@@H]1C=CCC(=O)OC[C@H](C)C(=O)OC[C@H]2O[C@H]1C=C[C@H]2O	none (no result: IL1B secr inh, TDP1 cell noCPT, TDP1 cell CPT, ELG1 repair inh)
CSc1ncccc1C(=O)NCCN1Cc2ccccc2OC(c2ccccc2F)C1 (stereo unspecified)	TDP1 cell noCPT inconclusive (no result: IL1B secr inh, VP16 counter, ELG1 repair inh, RORg inh)
O=C(N/N=C/c1ccc(O)cc1)c1csc2ccccc12	TDP1 cell noCPT 0.26µM, TDP1 cell CPT inconclusive, ELG1 repair inh inconclusive
CCc1ccc(S(=O)(=O)c2nnn3c2nc(Nc2ccc(C)c(Cl)c2)c2sccc23)cc1	TDP1 cell CPT inconclusive (no result: IL1B secr inh, VP16 counter, ELG1 repair inh, RORg inh)
COc1ccccc1NC(=S)NC1CCCCCCCCCCC1	TDP1 cell noCPT 20.6µM, TDP1 cell CPT 10.3µM, VP16 counter inconclusive, ELG1 repair inh inconclusive, RORg inh 2.82µM
COc1cc(NC(=O)c2cc(Cl)ccc2Cl)ccc1NC(=O)c1cc2ccccc2o1	TDP1 cell noCPT 4.61µM, TDP1 cell CPT 5.8µM (no result: IL1B secr inh, VP16 counter, ELG1 repair inh, RORg inh)
CCc1cccc(C)c1NC(=O)CN(C)Cc1ccc(Br)cc1	IL1B secr inh -57, TDP1 cell noCPT inconclusive, TDP1 cell CPT 21µM, ELG1 repair inh inconclusive
COc1cc(/C=C/c2cc(C(=O)O)c3ccccc3n2)cc(OC)c1O	TDP1 cell noCPT inconclusive, VP16 counter inconclusive
COc1ccc2c(c1)sc1ncc(C(=O)NCc3ccccc3F)c(=O)n12	none (no result: IL1B secr inh, VP16 counter, ELG1 repair inh, RORg inh)
CC(=O)C(C(C)=O)C1(O)C(=O)c2ccccc2C1=O	TDP1 cell noCPT 23µM, TDP1 cell CPT 26µM
